The values that follow come from PubChem BioAssay (NCI).

This is part of a sample that, as a whole, favours compounds with a hit. Of some 79,000 tested, about 15% had one in any assay. Unmarked numbers belong to inactive results. The source made the active and inactive calls. Rule as the data show it: active = growth inhibition above about 70%; inactive = the rest.

Assay [1] in a line: NCI Yeast Anticancer Drug Screen. Data for the rad50 strain (AID 155).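 Also: 0% = growth of vehicle-only cultures of the same strain.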 The note with it: S. cerevisiae rad50 strain growth inhibition, active compounds read high. An outline of the steps: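 Yeast carrying a defined DNA repair defect were exposed to test compounds, and growth was compared with vehicle-treated controls to give percent inhibition.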
The nature of assay [2]: NCI Yeast Anticancer Drug Screen. Data for the mec2-1 strain (AID 157). Particulars: S. cerevisiae mec2-1 strain, active compounds read high. An outline of the steps: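 Yeast mec2-1 mutant treated with compound. Readout: growth inhibition vs vehicle controls.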
Assay [3] can be described thus: NCI Yeast Anticancer Drug Screen. Data for the sgs1 mgt1 strain (AID 161).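 Also: 0% = growth of cultures given vehicle only.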 The note with it: S. cerevisiae sgs1 mgt1 strain, active compounds read high. An outline of the steps: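 Test agents were incubated with a DNA-repair-mutant yeast strain. Growth was then read and compared against vehicle-treated controls.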
Assay [4] is described as follows: NCI Yeast Anticancer Drug Screen. Data for the cln2 rad14 strain (AID 165).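 Also: 0% = growth equal to vehicle treated cultures.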 Particulars: S. cerevisiae cln2 rad14 strain, active compounds read high. An outline of the steps: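 cln2 rad14 yeast strain; compound exposure; growth inhibition read vs vehicle controls.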
The nature of assay [5]: NCI Yeast Anticancer Drug Screen. Data for the bub3 strain (AID 167). Particulars: S. cerevisiae bub3 mutant strain, active compounds read high. The gist of the method:
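Compounds were applied to a genetically altered yeast strain carrying a cell-cycle control defect. Growth inhibition was scored against vehicle-treated controls.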

Assay [6] can be described thus: NCI Yeast Anticancer Drug Screen. Data for the mlh1 rad18 strain (AID 175). Particulars: S. cerevisiae mlh1 rad18 strain growth inhibition, active compounds read high. The gist of the method:
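Yeast w/ defined DNA-repair lesions; compound exposure; growth vs vehicle controls → % inhibition.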

Setting [7] is: at 5.0 µM (retest, dose inferred, filed as 0.5).
Where [8] appears, read: at 50.0 µM (retest, dose inferred, filed as 5.0).

Regarding `Clc1cc(Cl)c2cc3cccc[n+]3cc2c1Cl`, the growth inhibition in assay [1] (setting [7]) was 0%; in assay [1] (setting [8]), 19%; in assay [1] (at 50.0 µM), 90.2% (active); in assay [2] (setting [7]), -11%; in assay [2] (setting [8]), 33%; in assay [2] (at 50.0 µM), 93.5% (active). Moreover, the growth inhibition in assay [3] (setting [7]) was 2%; in assay [3] (setting [8]), -18%; in assay [3] (at 50.0 µM), 79.2% (active); in assay [4] (setting [7]), 4%; in assay [4] (setting [8]), 31%; in assay [4] (at 50.0 µM), 54.2%. In addition, the growth inhibition in assay [5] (setting [7]) is -12%; in assay [5] (setting [8]), 49%; in assay [5] (at 50.0 µM) it was 87.8% (active); in assay [6] (setting [7]), -14%; in assay [6] (setting [8]) it was 55%; in assay [6] (at 50.0 µM) it was 96.1% (active).
Consider `Nc1ccccc1/C=C/c1c[nH]c2ccccc12`, for which the growth inhibition in assay [1] (setting [7]) was 11%; in assay [1] (setting [8]), 97% (active); in assay [1] (at 50.0 µM) it was 91.6% (active); in assay [2] (setting [7]), 4%; in assay [2] (setting [8]), 98% (active); in assay [2] (at 50.0 µM), 97.5% (active). Besides, the growth inhibition is 5% in assay [3] (setting [7]); 98% (active) in assay [3] (setting [8]); 53.2% in assay [3] (at 50.0 µM); -8% in assay [4] (setting [7]); 98% (active) in assay [4] (setting [8]); 95.6% (active) in assay [4] (at 50.0 µM). Besides, the growth inhibition in assay [5] (setting [7]) is 28%; in assay [5] (setting [8]), 97% (active); in assay [5] (at 50.0 µM), 97.7% (active); in assay [6] (setting [7]) it was 9%; in assay [6] (setting [8]) it was 98% (active); in assay [6] (at 50.0 µM) it was 97.3% (active).
As for `Fc1ccc(NC(=S)SCc2ccc(Cl)c(Cl)c2)c(F)c1`, the growth inhibition in assay [1] (setting [7]) is 13%; in assay [1] (setting [8]), 98% (active); in assay [1] (at 50.0 µM), 98.5% (active); in assay [2] (setting [7]), 7%; in assay [2] (setting [8]), 99% (active); in assay [2] (at 50.0 µM), 97.3% (active). Moreover, the growth inhibition in assay [3] (setting [7]) is 6%; in assay [3] (setting [8]), 98% (active); in assay [3] (at 50.0 µM), 99.2% (active); in assay [4] (setting [7]), -6%; in assay [4] (setting [8]), 97% (active); in assay [4] (at 50.0 µM) it was 98.8% (active). Besides, the growth inhibition in assay [5] (setting [7]) is 11%; in assay [5] (setting [8]) it was 98% (active); in assay [5] (at 50.0 µM), 99% (active); in assay [6] (setting [7]) it was 9%; in assay [6] (setting [8]) it was 95% (active); in assay [6] (at 50.0 µM), 99% (active).
As for `N#Cc1c(Cl)nsc1-c1ccc([N+](=O)[O-])cc1`, the growth inhibition was -6% in assay [1] (setting [7]); 35% in assay [1] (setting [8]); 91.2% (active) in assay [1] (at 50.0 µM); 7% in assay [2] (setting [7]); 65% in assay [2] (setting [8]); 93% (active) in assay [2] (at 50.0 µM). In addition, the growth inhibition was 1% in assay [3] (setting [7]); 33% in assay [3] (setting [8]); 91.1% (active) in assay [3] (at 50.0 µM); 27% in assay [4] (setting [7]); 59% in assay [4] (setting [8]); 88.8% (active) in assay [4] (at 50.0 µM). In addition, the growth inhibition in assay [5] (setting [7]) is -6%; in assay [5] (setting [8]), 80% (active); in assay [5] (at 50.0 µM), 92.3% (active); in assay [6] (setting [7]) it was 7%; in assay [6] (setting [8]), 87% (active); in assay [6] (at 50.0 µM), 84.6% (active).
As to `CCCCN(CCCC)CCC(=O)c1ccc2c(ccc3ccccc32)c1`, the growth inhibition is 19% in assay [1] (setting [7]); 99% (active) in assay [1] (setting [8]); 96.3% (active) in assay [1] (at 50.0 µM); 7% in assay [2] (setting [7]); 99% (active) in assay [2] (setting [8]); 95.5% (active) in assay [2] (at 50.0 µM). Also, the growth inhibition in assay [3] (setting [7]) is 20%; in assay [3] (setting [8]), 99% (active); in assay [3] (at 50.0 µM), 98.8% (active); in assay [4] (setting [7]), 21%; in assay [4] (setting [8]) it was 99% (active); in assay [4] (at 50.0 µM) it was 87% (active). Further, the growth inhibition in assay [5] (setting [7]) is 47%; in assay [5] (setting [8]), 98% (active); in assay [5] (at 50.0 µM) it was 99% (active); in assay [6] (setting [7]), 12%; in assay [6] (setting [8]), 99% (active); in assay [6] (at 50.0 µM), 98.8% (active).
Regarding `CCCCCCCCCCCC(=O)OCC1OC(OC)C(NC(=O)N(CCCl)N=O)C(O)C1O` (stereo not given), the growth inhibition in assay [1] (setting [7]) was 39%; in assay [1] (setting [8]), 39%; in assay [1] (at 50.0 µM), 79.9% (active); in assay [2] (setting [7]) it was 20%; in assay [2] (setting [8]), 20%; in assay [2] (at 50.0 µM), 67.5%. For the same molecule, the growth inhibition in assay [3] (setting [7]) was 21%; in assay [3] (setting [8]), 21%; in assay [3] (at 50.0 µM), 90.5% (active); in assay [4] (setting [7]), 17%; in assay [4] (setting [8]) it was 17%; in assay [4] (at 50.0 µM) it was 30.5%. The growth inhibition was 13% in assay [5] (setting [7]); 13% in assay [5] (setting [8]); 77.4% (active) in assay [5] (at 50.0 µM); 14% in assay [6] (setting [7]); 14% in assay [6] (setting [8]); 76% (active) in assay [6] (at 50.0 µM).
Consider `O=C1OC(CCl)CC12CC(CCl)OC2=O` (stereo not given), for which the growth inhibition is 1% in assay [1] (setting [7]); 2% in assay [1] (setting [8]); 93.7% (active) in assay [1] (at 50.0 µM); -4% in assay [2] (setting [7]); 3% in assay [2] (setting [8]); 89.7% (active) in assay [2] (at 50.0 µM). Besides, the growth inhibition in assay [3] (setting [7]) is -1%; in assay [3] (setting [8]), 1%; in assay [3] (at 50.0 µM) it was 94% (active); in assay [4] (setting [7]) it was -1%; in assay [4] (setting [8]), 1%; in assay [4] (at 50.0 µM), 79.6% (active). The growth inhibition was 0% in assay [5] (setting [7]); -3% in assay [5] (setting [8]); 96% (active) in assay [5] (at 50.0 µM); -3% in assay [6] (setting [7]); 0% in assay [6] (setting [8]); 95.9% (active) in assay [6] (at 50.0 µM).
For `CN1CCC(CCC(=O)OC(C)(C)C)(CN2c3ccccc3Sc3ccccc32)C1` (stereo not given), the growth inhibition in assay [1] (setting [7]) is -4%; in assay [1] (setting [8]), 98% (active); in assay [1] (at 50.0 µM), 99.5% (active); in assay [2] (setting [7]), -14%; in assay [2] (setting [8]), 96% (active); in assay [2] (at 50.0 µM) it was 99.8% (active). In addition, the growth inhibition in assay [3] (setting [7]) was -12%; in assay [3] (setting [8]), 96% (active); in assay [3] (at 50.0 µM), 99.7% (active); in assay [4] (setting [7]) it was -12%; in assay [4] (setting [8]), 97% (active); in assay [4] (at 50.0 µM) it was 96.7% (active). The growth inhibition in assay [5] (setting [7]) is -2%; in assay [5] (setting [8]), 78% (active); in assay [5] (at 50.0 µM) it was 96.5% (active); in assay [6] (setting [7]) it was 19%; in assay [6] (setting [8]), 99% (active); in assay [6] (at 50.0 µM) it was 99.6% (active).
For `CCN(CC)C(=S)Nc1ccc(Cl)cc1`, the growth inhibition in assay [1] (setting [7]) was -144%; in assay [1] (setting [8]) it was 67%; in assay [1] (at 50.0 µM), 98.5% (active); in assay [2] (setting [7]), -50%; in assay [2] (setting [8]), 49%; in assay [2] (at 50.0 µM) it was 97.7% (active). For the same molecule, the growth inhibition was -62% in assay [3] (setting [7]); 63% in assay [3] (setting [8]); 97.1% (active) in assay [3] (at 50.0 µM); -85% in assay [4] (setting [7]); 40% in assay [4] (setting [8]); 98.5% (active) in assay [4] (at 50.0 µM). The growth inhibition in assay [5] (setting [7]) is -65%; in assay [5] (setting [8]) it was 45%; in assay [5] (at 50.0 µM) it was 95.2% (active); in assay [6] (setting [7]) it was -122%; in assay [6] (setting [8]), 74% (active); in assay [6] (at 50.0 µM), 97.4% (active).
As for `O=C(Nc1cc(Cl)c(Cl)cc1Cl)C(=O)C(C(=O)c1ccc2ccccc2c1)C1OC(=O)c2ccccc21` (stereo not given), the growth inhibition was 17% in assay [1] (setting [7]); 17% in assay [1] (setting [8]); 67.7% in assay [1] (at 50.0 µM); 2% in assay [2] (setting [7]); 2% in assay [2] (setting [8]); 37.2% in assay [2] (at 50.0 µM). Besides, the growth inhibition in assay [3] (setting [7]) was 15%; in assay [3] (setting [8]) it was 15%; in assay [3] (at 50.0 µM), 63.9%; in assay [4] (setting [7]), 6%; in assay [4] (setting [8]), 6%; in assay [4] (at 50.0 µM), 64.5%. Besides, the growth inhibition in assay [5] (setting [7]) was -8%; in assay [5] (setting [8]), -8%; in assay [5] (at 50.0 µM) it was 59.2%; in assay [6] (setting [7]), -14%; in assay [6] (setting [8]) it was -14%; in assay [6] (at 50.0 µM), 40%.
